This is part of a sample that, as a whole, favours compounds with a hit. Of some 83,000 tested, about 20% had one in any assay.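 A percent growth of 40 corresponds to 60% growth inhibition; 0 means no net growth; -100 means all cells died. Active threshold: below 10.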 Activity calls are given as the source filed them.
What was measured:
Test in all cases: NCI-60 one-dose screen, 48 h (100 = growth as untreated, 0 = no growth, -100 = all killed)
HCT-15 colon = details: 10 µM unless noted
HT29 colon = details: 10 µM unless noted
SNB-75 CNS = details: 10 µM unless noted
SNB-19 CNS = details: 10 µM unless noted
U251 CNS = details: 10 µM unless noted
PC-3 prostate = details: 10 µM unless noted
SK-MEL-5 melanoma = details: 10 µM unless noted
UACC-62 melanoma = details: 10 µM unless noted
LOX IMVI melanoma = details: 10 µM
SK-MEL-28 melanoma = details: 10 µM unless noted

Measured: growth

CCOc1ccc2c(c1)/C(=C\C=C\C1CC(C)C3CC(OCC)CCC3N1CC)CC(C)N2CC (stereo not drawn)
inactive: HCT-15 colon 17.8% | SNB-19 CNS 22.2% | UACC-62 melanoma 32.5% | LOX IMVI melanoma 16.3% | SK-MEL-28 melanoma 22.8%
active: HT29 colon -33.4% | SNB-75 CNS -0.249% | U251 CNS 6.59% | PC-3 prostate 3.32% | SK-MEL-5 melanoma -86.3%

CCC(=O)c1cc([N+](=O)[O-])c(Br)s1
active: LOX IMVI melanoma -41.2%
inactive: HCT-15 colon 61% | HT29 colon 41.6% | SNB-75 CNS 95.7% | SNB-19 CNS 99.8% | U251 CNS 93.4% | PC-3 prostate 101% | SK-MEL-5 melanoma 98.9% | UACC-62 melanoma 105% | SK-MEL-28 melanoma 110%

CCCCCCCCCCCCSC(=N)N
active: HCT-15 colon -21.4% | HT29 colon -64.4% | SNB-75 CNS 8.5% | U251 CNS -10.1% | LOX IMVI melanoma -70.8%
inactive: SNB-19 CNS 69% | PC-3 prostate 33% | SK-MEL-5 melanoma 38.5% | UACC-62 melanoma 107% | SK-MEL-28 melanoma 52.7%

c1ccc(-c2cc3cc4ccccc4cn3c2)cc1
inactive: HCT-15 colon 100% | HT29 colon 105% | SNB-75 CNS 89.9% | SNB-19 CNS 92.3% | U251 CNS 82.4% | PC-3 prostate 78.9% | SK-MEL-5 melanoma 80.6% | LOX IMVI melanoma 86% | SK-MEL-28 melanoma 98.5%

c1ccc2sc(SSN3CC4CCC(CC4)C3)nc2c1
inactive: HCT-15 colon 110% | HT29 colon 114% | SNB-75 CNS 85.8% | SNB-19 CNS 105% | U251 CNS 106% | PC-3 prostate 100% | SK-MEL-5 melanoma 97.9% | UACC-62 melanoma 90.5% | LOX IMVI melanoma 92.1% | SK-MEL-28 melanoma 132%

Oc1ccc2c(c1)CCc1ccccc1-2
inactive: HCT-15 colon 92.6% | HT29 colon 95% | SNB-75 CNS 56.1% | SNB-19 CNS 102% | U251 CNS 95.9% | PC-3 prostate 99.2% | SK-MEL-5 melanoma 97.8% | UACC-62 melanoma 104% | LOX IMVI melanoma 107% | SK-MEL-28 melanoma 105%

N=C1C=C(N)C(=O)c2ccccc21
active: HCT-15 colon -74.6% | HT29 colon -38.8% | SNB-75 CNS -99.1% | SNB-19 CNS -98.7% | U251 CNS -72.1% | PC-3 prostate -7.01% | SK-MEL-5 melanoma -96% | UACC-62 melanoma -95.8% | LOX IMVI melanoma -100% | SK-MEL-28 melanoma -96.5%

CCOC(=O)C1=NN(c2ccccc2)C(=O)/C1=C\N1C(=O)/C(=C/c2cccc(O)c2)SC1=S
inactive: HCT-15 colon 109% | HT29 colon 111% | SNB-75 CNS 97.2% | SNB-19 CNS 94.4% | U251 CNS 89% | PC-3 prostate 88% | SK-MEL-5 melanoma 95% | UACC-62 melanoma 91.9% | LOX IMVI melanoma 88% | SK-MEL-28 melanoma 111%

CCCCCCCCCCCCCCCCCC[S+](C)CC (stereo not drawn)
active: HT29 colon 4.75% | SNB-75 CNS -25.1% | SNB-19 CNS 8.74% | U251 CNS -57.5% | SK-MEL-5 melanoma -99.1% | LOX IMVI melanoma -51.6%
inactive: HCT-15 colon 38.8% | PC-3 prostate 36.3% | UACC-62 melanoma 19.3% | SK-MEL-28 melanoma 48.6%

Oc1ccc2ccccc2c1N=Nc1ccccn1
active: LOX IMVI melanoma 6.2%
inactive: HCT-15 colon 26.9% | HT29 colon 20.9% | SNB-75 CNS 59.1% | SNB-19 CNS 53.4% | U251 CNS 30.5% | SK-MEL-5 melanoma 23.7% | UACC-62 melanoma 29.8% | SK-MEL-28 melanoma 40.7%

O=C(O)c1ccc2c(c1)C(=O)c1ccccc1C2=O
inactive: HCT-15 colon 106% | HT29 colon 108% | SNB-75 CNS 91.6% | SNB-19 CNS 104% | PC-3 prostate 96.5% | SK-MEL-5 melanoma 97.5% | UACC-62 melanoma 94.9% | LOX IMVI melanoma 96.1% | SK-MEL-28 melanoma 111%

CCCC[n+]1c(/C=C\c2c(OC)cc(OC)cc2OC)ccc2ccccc21
inactive: HCT-15 colon 35.1% | SNB-19 CNS 19%
active: HT29 colon -33.5% | SNB-75 CNS -13.2% | PC-3 prostate 2.91% | SK-MEL-5 melanoma -97.2% | UACC-62 melanoma -37.2% | LOX IMVI melanoma -75.5% | SK-MEL-28 melanoma -10.8%

CCC1CCCCN1C(=S)N/N=C(\C)c1ccccn1 (stereo not drawn)
active: HT29 colon -19.5% | U251 CNS 6.56% | SK-MEL-5 melanoma -61.5% | UACC-62 melanoma -39.8% | LOX IMVI melanoma 6.45%
inactive: HCT-15 colon 27.3% | SNB-75 CNS 16.1% | SNB-19 CNS 16.2% | SK-MEL-28 melanoma 28%

Cc1cc(C(=O)c2ccc(Cl)cc2)ccc1O
inactive: HCT-15 colon 112% | HT29 colon 99.1% | SNB-75 CNS 96% | SNB-19 CNS 116% | U251 CNS 101% | SK-MEL-5 melanoma 95.3% | UACC-62 melanoma 89.8% | LOX IMVI melanoma 99.3% | SK-MEL-28 melanoma 105%

COc1ccc(C(Cn2ccnc2)Sc2ccc(Cl)c(Cl)c2)cc1 (stereo not drawn)
inactive: HCT-15 colon 79.7% | HT29 colon 59.6% | SNB-75 CNS 89.2% | SNB-19 CNS 98.6% | PC-3 prostate 63.1% | SK-MEL-5 melanoma 66.5% | UACC-62 melanoma 77.6% | LOX IMVI melanoma 84.4% | SK-MEL-28 melanoma 85.3%

CCCCCCCCCCCC[n+]1ccccc1 (tested in a mixture with another compound)
inactive: HCT-15 colon 38.5%
active: HT29 colon -30.1% | SNB-75 CNS -45.9% | SNB-19 CNS -10.2% | PC-3 prostate -61.8% | SK-MEL-5 melanoma -98.5% | UACC-62 melanoma -62.3% | LOX IMVI melanoma -58.3% | SK-MEL-28 melanoma -19.1%

CCCCCC/C=C1\CCC(CN2CCCC2)C1=O (stereo not drawn)
inactive: HCT-15 colon 77.1% | HT29 colon 120% | SNB-75 CNS 90.9% | SNB-19 CNS 92.6% | PC-3 prostate 89.7% | SK-MEL-5 melanoma 96.9% | UACC-62 melanoma 99.2% | LOX IMVI melanoma 59.8%

Cc1cc(C)c(C#N)c(Sc2nc(C)c([N+](=O)[O-])c(C)c2C#N)n1
inactive: HCT-15 colon 58.8% | HT29 colon 35.8% | SNB-75 CNS 66% | SNB-19 CNS 98.4% | PC-3 prostate 77.1% | SK-MEL-5 melanoma 86.5% | UACC-62 melanoma 66.8% | SK-MEL-28 melanoma 78.7%
active: LOX IMVI melanoma 1.66%

Cc1ccc2c(c1)sc(-c1ccc(N(C)C)cc1)[n+]2C
inactive: HCT-15 colon 68.7% | SNB-75 CNS 14.2% | SNB-19 CNS 16.1% | SK-MEL-28 melanoma 30.8%
active: HT29 colon 4.16% | U251 CNS -2.09% | SK-MEL-5 melanoma -76.6% | UACC-62 melanoma 8.89% | LOX IMVI melanoma 1.78%

CCSc1nc2ccccc2o1
inactive: HCT-15 colon 102% | HT29 colon 113% | SNB-75 CNS 88.2% | SNB-19 CNS 99.9% | PC-3 prostate 92.3% | SK-MEL-5 melanoma 108% | UACC-62 melanoma 102% | LOX IMVI melanoma 103% | SK-MEL-28 melanoma 113%

CCOC(=O)c1c(C)[nH]c2ccc(O)cc12
inactive: HCT-15 colon 109% | HT29 colon 96.3% | SNB-75 CNS 100% | SNB-19 CNS 101% | U251 CNS 97.3% | PC-3 prostate 93.2% | SK-MEL-5 melanoma 101% | LOX IMVI melanoma 97.1% | SK-MEL-28 melanoma 120%

O=C1C(=O)c2cc([N+](=O)[O-])ccc2-c2ccccc21
active: HCT-15 colon -53.7% | HT29 colon -79.4% | SNB-75 CNS -98.2% | SNB-19 CNS -93.8% | U251 CNS -81.5% | SK-MEL-5 melanoma -99.6% | UACC-62 melanoma -94.2% | LOX IMVI melanoma -88.4% | SK-MEL-28 melanoma -97%

CCN1CCCC(Nc2cc(C)nc(/N=C(/N)Nc3ccc(Cl)c(Cl)c3)n2)C1 (stereo not drawn)
active: HCT-15 colon -37.2% | HT29 colon -46.9% | SNB-75 CNS -76.8% | SNB-19 CNS -17.5% | PC-3 prostate 7.05% | SK-MEL-5 melanoma -97.6% | UACC-62 melanoma -80.7% | LOX IMVI melanoma -61.5%

O=C1/C(=C\c2ccc([N+](=O)[O-])cc2)CS(=O)(=O)C/C1=C/c1ccc([N+](=O)[O-])cc1
active: HCT-15 colon -86.7% | HT29 colon -57.7% | SNB-75 CNS -89.6% | SNB-19 CNS -96.3% | U251 CNS -86.6% | PC-3 prostate -81.6% | UACC-62 melanoma -90.7% | LOX IMVI melanoma -82.8%

Cc1ccccc1N=C(N)Nc1ccccc1C (tested in a mixture with another compound)
inactive: HCT-15 colon 66.5% | HT29 colon 97.3% | SNB-75 CNS 99.5% | SNB-19 CNS 89.1% | PC-3 prostate 70.7% | SK-MEL-5 melanoma 73.1% | UACC-62 melanoma 90.5% | LOX IMVI melanoma 93% | SK-MEL-28 melanoma 105%

CC(=O)C1Cc2ccccc2C1=O (stereo not drawn)
inactive: HCT-15 colon 108% | HT29 colon 104% | SNB-75 CNS 70.8% | SNB-19 CNS 98% | U251 CNS 103% | PC-3 prostate 94.7% | SK-MEL-5 melanoma 103% | LOX IMVI melanoma 94.4% | SK-MEL-28 melanoma 115%

O=C(c1ccccc1)c1cc2ccccc2oc1=O
inactive: HCT-15 colon 108% | HT29 colon 113% | SNB-75 CNS 71.8% | SNB-19 CNS 97.4% | U251 CNS 90.2% | PC-3 prostate 72.3% | UACC-62 melanoma 93.4% | LOX IMVI melanoma 89.8%

CC(/C=N/NC(N)=S)Cc1ccc(C(C)C)cc1 (stereo not drawn)
inactive: HCT-15 colon 80.2% | HT29 colon 47.1% | SNB-75 CNS 71.4% | SNB-19 CNS 69.3% | U251 CNS 88.7% | PC-3 prostate 73.5% | UACC-62 melanoma 54.5% | LOX IMVI melanoma 79.5% | SK-MEL-28 melanoma 82.4%

O=[N+]([O-])c1ccc(C2N(Cc3ccc(Cl)cc3)CCN2Cc2ccc(Cl)cc2)cc1
inactive: HCT-15 colon 84.9% | HT29 colon 73.3% | SNB-75 CNS 74.1% | SNB-19 CNS 96.7% | PC-3 prostate 82.3% | SK-MEL-5 melanoma 88.8% | UACC-62 melanoma 102% | LOX IMVI melanoma 96.9%

S=C=Nc1ccc(N2CCOCC2)cc1
inactive: HCT-15 colon 90.5% | HT29 colon 86.3% | SNB-75 CNS 66.4% | SNB-19 CNS 91.8% | PC-3 prostate 90.1% | SK-MEL-5 melanoma 98.2% | UACC-62 melanoma 82.1% | LOX IMVI melanoma 92.4% | SK-MEL-28 melanoma 92.5%

From PubChem BioAssay (NCI)
